The panel holds about 83,000 compounds, 20% with a hit somewhere; the sample as a whole holds those more often.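 For each line, cells grew in 96-well plates with the test compound present at a single concentration for 48 hours.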 A number with no mark means an inactive call. Active and inactive are the calls of the source. Rule for the calls: active = growth percent below 10; inactive = the rest.

The first test deals with NCI-H460 lung. Description: NCI-60 one-dose screen, 48 h (100 = growth as untreated, 0 = no growth, -100 = all killed). As to conditions: 10 µM unless noted.
Regarding `NC1=NC(c2cccc(Br)c2)c2sc3ccc(Cl)cc3c2N1` (stereo unspecified), the growth was 98.6%.

As to `Cc1nc2ccccc2c(/C=C/c2ccccc2)c1C(=O)/C=C/c1ccc(C(F)(F)F)cc1`, the growth was -71.6% (active).

As to `NCCCNc1nc2ccccc2c2c(=O)c3cc(OC(F)(F)F)ccc3sc12`, the growth is -76.6% (active).

Another test concerns HOP-92 NSCLC. The description is as above. As to conditions: 10 µM unless noted.
Turning to `NC1=NC(c2cccc(Br)c2)c2sc3ccc(Cl)cc3c2N1` (stereo unspecified), the growth was 96.7%.

On to `CCCCn1c(-c2ccc(-c3nc(-c4ccc(Cl)cc4)no3)cc2)nc(-c2ccccc2)c1-c1ccccc1`, for which the growth is 75.4%.

Take `CCc1ccccc1-n1c(N)c(C#N)c(-c2ccc(Cl)cc2)c(C#N)c1=O`: the growth was 80%.

Turning to `Cc1ccc(/C=N\NC(=O)c2[nH]c3ccc(F)cc3c2-c2ccccc2)cc1`, the growth is 4.75% (active).

In the case of `COc1ccc(/C=C/c2c(C(=O)/C=C/c3ccc(C(F)(F)F)cc3)c(C)nc3ccccc23)cc1`, the growth was -64.3% (active).

Regarding `Cc1c(C(=O)/C=C/Nc2c(Cl)cc(S(N)(=O)=O)cc2Cl)sc2nc3ccccc3n12`, the growth was 111%.

Regarding `CC(=O)N1N=C(c2ccc(Nc3nc(Nc4ccc(F)cc4)nc(Nc4ccc(Cl)cc4)n3)cc2)CC1c1ccc(Cl)cc1` (stereo unspecified), the growth was 64.1%.

`COc1ccccc1/C=C1\Oc2cc(OCCN3CCC(Cc4ccccc4)CC3)ccc2C1=O`: the growth was 57.8%.

`Cc1nc2ccccc2c(/C=C/c2ccccc2)c1C(=O)/C=C/c1ccc(C(F)(F)F)cc1`: the growth is -64.8% (active).

For `Cc1[nH]c(C(=O)Nc2ccc(C(=O)N3CCNCC3)cc2OC(C)C)c(Cl)c1Cl`, the growth is 43.5%.

As to `CN1C(=O)N(C)C2Nn3c(s/c(=C\c4ccccc4)c3=O)=NC21` (stereo unspecified), the growth is 100%.

For `COc1ccc([C@H]2c3cc(OC)c(OC)cc3C=C(C=O)C2CO)cc1OC` (stereo partly specified), the growth is 36.8%.

Take `O=c1n(Cc2ccc3ccccc3c2)ccn1Cc1ccc2ccccc2c1`: the growth was 83.1%.

Take `N/C(=N\c1nc2ccccc2s1)NC(=O)Nc1cccc2ccccc12`: the growth was 48.4%.

For `O=C(N=c1oc2ccccc2cc1-c1cc2ccccc2[nH]1)Nc1ccc(Cl)cc1`, the growth was 95.1%.

In the case of `Fc1cc(-c2nnc3sc(-c4ccc(Cl)cc4Cl)nn23)c(Cl)cc1Cl`, the growth is 81.5%.

On to `CSc1ccc2c(c1)c(CCN)c(C)n2Cc1ccc(Cl)c(Cl)c1`, for which the growth is -91.6% (active).

For `OC(c1ccccc1)C(NC(Cc1ccccc1)c1ccccc1)c1ccccc1` (stereo unspecified), the growth is 65.3%.

As for `O=C(/C=C/c1ccc([N+](=O)[O-])o1)NNC(=O)c1cc2ccccc2cc1O`, the growth was 4.15% (active).

Regarding `CCCCCCCCCCCCCCCCCCOc1ccccc1CC(=O)OCC[N+](CC)(CC)CC`, the growth was 6.81% (active).

As to `Cc1c(C(=O)NCCN2CCOCC2)cn2ncnc(Oc3ccc(NC(=O)Nc4ccc(Cl)c(C(F)(F)F)c4)cc3)c12`, the growth was 7.32% (active).

As to `Cc1ccc2c(n1)C(=O)C(Cl)=C(Nc1ccccc1C(C)C)C2=O`, the growth is 106%.

Take `Nc1cc2c(cc1Br)-c1cc(Cl)ccc1C2=O`: the growth was 87.6%.

For the compound `Cc1nn(-c2ccccc2)c2c1N=c1s/c(=C\c3ccc(C(F)(F)F)cc3)c(=O)n1CN2`, the growth was 56.4%.

With `COc1ccc2c(c1)/C(=C/c1sc(=S)n(Cc3ccco3)c1O)C=N2`, the growth was 77.5%.

On to `COc1nc2ccccc2cc1-c1nc2c(cnn2-c2ccccc2)c(=O)[nH]1`, for which the growth is 64.6%.

Consider `Cc1[nH]c(C(=O)Nc2ccc(C(=O)NCCN)cc2OC(C)C)c(Cl)c1Cl`, for which the growth is 29.7%.

Turning to `CC(C)c1cc(C(C)C)c(S(=O)(=O)Oc2ccc(NC(=O)c3ccc(Cl)cc3)cc2)c(C(C)C)c1`, the growth was 19.1%.

As for `CN1C(=O)CNC(=O)[C@H](NC(=O)c2nc3ccccc3cc2O)CSSC[C@H]1C(=O)NCCCc1nc2ccccc2cc1O`, the growth was 120%.

With `O=S(=O)(Nc1ccc(-c2nc(-c3cccc(OCCN4CCOCC4)c3)c(-c3ccnc(Br)c3)[nH]2)cc1)c1ccccc1`, the growth was 22%.

Consider `COc1ccc(-c2cc3c4c(nc5ccccc5c4c2)CC(c2cc(OC)c(OC)c(OC)c2)O3)cc1` (stereo unspecified), for which the growth was -7.6% (active).

For the compound `COc1ccc(/C=N/Nc2cc(=O)[nH]c3ccc(Cl)cc23)cc1`, the growth was 70.8%.

With `COc1ccc(S(=O)(=O)n2c3ccccc3n3ncc(-c4nnc(C)o4)c23)cc1`, the growth was 66%.

Take `CCc1cccc2c3c(sc12)C(c1ccc(Cl)cc1)C(C#N)=C(N)O3` (stereo unspecified): the growth is 66.7%.

Consider `Clc1ccc(C(/C=C/c2sc(Cl)nc2Cl)=N/Nc2cc(Cl)cc(Cl)c2)cc1`, for which the growth was 93%.

For `NCCCNc1nc2ccccc2c2c(=O)c3cc(OC(F)(F)F)ccc3sc12`, the growth is 17.3%.

As to `Cc1cc(-c2cc(C)c(N)cc2C)c(C)cc1N`, the growth was 45.9%.

Take `O=C(Nc1ccc(F)cc1F)c1cc(F)ccc1O`: the growth was -29.9% (active).

In the next test the test system is NCI-H522 lung. Described as above. The conditions noted are these: 10 µM unless noted.
For the compound `CCCCn1c(-c2ccc(-c3nc(-c4ccc(Cl)cc4)no3)cc2)nc(-c2ccccc2)c1-c1ccccc1`, the growth is 75.2%.

Consider `CCc1ccccc1-n1c(N)c(C#N)c(-c2ccc(Cl)cc2)c(C#N)c1=O`, for which the growth was 94.2%.

As to `COc1ccc(/C=C/c2c(C(=O)/C=C/c3ccc(C(F)(F)F)cc3)c(C)nc3ccccc23)cc1`, the growth was -0.88% (active).

For `Cc1c(C(=O)/C=C/Nc2c(Cl)cc(S(N)(=O)=O)cc2Cl)sc2nc3ccccc3n12`, the growth is 89.9%.

Take `CC(=O)N1N=C(c2ccc(Nc3nc(Nc4ccc(F)cc4)nc(Nc4ccc(Cl)cc4)n3)cc2)CC1c1ccc(Cl)cc1` (stereo unspecified): the growth is 73.2%.

For the compound `COc1ccccc1/C=C1\Oc2cc(OCCN3CCC(Cc4ccccc4)CC3)ccc2C1=O`, the growth was 91.7%.

For `Cc1[nH]c(C(=O)Nc2ccc(C(=O)N3CCNCC3)cc2OC(C)C)c(Cl)c1Cl`, the growth was 94%.

Take `CN1C(=O)N(C)C2Nn3c(s/c(=C\c4ccccc4)c3=O)=NC21` (stereo unspecified): the growth was 87.1%.

On to `COc1ccc([C@H]2c3cc(OC)c(OC)cc3C=C(C=O)C2CO)cc1OC` (stereo partly specified), for which the growth is 32.1%.

On to `O=c1n(Cc2ccc3ccccc3c2)ccn1Cc1ccc2ccccc2c1`, for which the growth is 46.8%.

With `N/C(=N\c1nc2ccccc2s1)NC(=O)Nc1cccc2ccccc12`, the growth was 5.26% (active).

In the case of `O=C(N=c1oc2ccccc2cc1-c1cc2ccccc2[nH]1)Nc1ccc(Cl)cc1`, the growth was 88.4%.

As to `Fc1cc(-c2nnc3sc(-c4ccc(Cl)cc4Cl)nn23)c(Cl)cc1Cl`, the growth was 86.6%.

Turning to `CSc1ccc2c(c1)c(CCN)c(C)n2Cc1ccc(Cl)c(Cl)c1`, the growth was -76.5% (active).

In the case of `OC(c1ccccc1)C(NC(Cc1ccccc1)c1ccccc1)c1ccccc1` (stereo unspecified), the growth is 67.1%.

Take `O=C(/C=C/c1ccc([N+](=O)[O-])o1)NNC(=O)c1cc2ccccc2cc1O`: the growth is -79.5% (active).

Regarding `CCCCCCCCCCCCCCCCCCOc1ccccc1CC(=O)OCC[N+](CC)(CC)CC`, the growth is 10.5%.

Regarding `Cc1c(C(=O)NCCN2CCOCC2)cn2ncnc(Oc3ccc(NC(=O)Nc4ccc(Cl)c(C(F)(F)F)c4)cc3)c12`, the growth is 5.61% (active).

As for `Cc1ccc2c(n1)C(=O)C(Cl)=C(Nc1ccccc1C(C)C)C2=O`, the growth was 39.3%.

On to `Nc1cc2c(cc1Br)-c1cc(Cl)ccc1C2=O`, for which the growth was 96.1%.

As to `Cc1nn(-c2ccccc2)c2c1N=c1s/c(=C\c3ccc(C(F)(F)F)cc3)c(=O)n1CN2`, the growth was 40.5%.

With `COc1ccc2c(c1)/C(=C/c1sc(=S)n(Cc3ccco3)c1O)C=N2`, the growth is 32.5%.

On to `COc1nc2ccccc2cc1-c1nc2c(cnn2-c2ccccc2)c(=O)[nH]1`, for which the growth is 21.6%.

In the case of `Cc1[nH]c(C(=O)Nc2ccc(C(=O)NCCN)cc2OC(C)C)c(Cl)c1Cl`, the growth is -6.73% (active).

Regarding `CC(C)c1cc(C(C)C)c(S(=O)(=O)Oc2ccc(NC(=O)c3ccc(Cl)cc3)cc2)c(C(C)C)c1`, the growth is 7.91% (active).

In the case of `CN1C(=O)CNC(=O)[C@H](NC(=O)c2nc3ccccc3cc2O)CSSC[C@H]1C(=O)NCCCc1nc2ccccc2cc1O`, the growth is 60.4%.

On to `O=S(=O)(Nc1ccc(-c2nc(-c3cccc(OCCN4CCOCC4)c3)c(-c3ccnc(Br)c3)[nH]2)cc1)c1ccccc1`, for which the growth was 32.8%.

As for `COc1ccc(-c2cc3c4c(nc5ccccc5c4c2)CC(c2cc(OC)c(OC)c(OC)c2)O3)cc1` (stereo unspecified), the growth was 55.6%.

As for `COc1ccc(/C=N/Nc2cc(=O)[nH]c3ccc(Cl)cc23)cc1`, the growth was -42.7% (active).

Take `COc1ccc(S(=O)(=O)n2c3ccccc3n3ncc(-c4nnc(C)o4)c23)cc1`: the growth is 31.2%.

On to `CCc1cccc2c3c(sc12)C(c1ccc(Cl)cc1)C(C#N)=C(N)O3` (stereo unspecified), for which the growth was 16.8%.

Regarding `Clc1ccc(C(/C=C/c2sc(Cl)nc2Cl)=N/Nc2cc(Cl)cc(Cl)c2)cc1`, the growth is 90.8%.

In the case of `NCCCNc1nc2ccccc2c2c(=O)c3cc(OC(F)(F)F)ccc3sc12`, the growth was -14.4% (active).

Consider `Cc1cc(-c2cc(C)c(N)cc2C)c(C)cc1N`, for which the growth is 86.1%.

On to `O=C(Nc1ccc(F)cc1F)c1cc(F)ccc1O`, for which the growth was -6.24% (active).

(Values after PubChem BioAssay (NCI).)
